In PubChem BioAssay (EPA / NIEHS) one finds outcome and AC50 data, which are given here for five molecules.

As usually defined, the AC50 is the concentration at which the activity in the assay is half-maximal.

The source made the active and inactive calls. How the source made its calls: active means hit-call score of the fitted dose curve at least 0.9, where 1 is the maximum; inactive means score below 0.9.

For assay [1], the target named is CCAAT/enhancer-binding protein beta (Homo sapiens) (UniProt P17676). Nature of the assay: ATG_C_EBP_CIS: Attagene CIS-FACTORIAL HepG2 Assay for human CCAAT/Enhancer Binding Protein (C/EBP) beta (AID 2282927). As to conditions: HepG2 Attagene cis-factorial transcription factor reporter; actives raise or lower the signal. The procedure, abridged: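 HepG2, transient MRTU transfection, 24 h treatment. RT-PCR plus CE fluorescence; DMSO negative control, bidirectional fit.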

Assay [2] can be described thus: ATG_CMV_CIS: Attagene CIS-FACTORIAL HepG2 Assay for human CMV (Internal Marker) (AID 2282928).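 Further: endpoint acts as a background internal control marker rather than a target.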 As to conditions: HepG2 CMV promoter reporter, transcription factor profiling; actives raise or lower the signal. The procedure, abridged: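 CMV internal-marker background readout in transiently transfected HepG2 cells bearing cis-regulated reporter units. Reporter mRNA is measured 24 h after dosing by RT-PCR and capillary electrophoresis, with bidirectional fitting against DMSO.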

A short description of assay [3]: ATG_DR4_LXR_CIS: Attagene CIS-FACTORIAL HepG2 Assay for human Liver X Receptor (LXR), DR4 submotif (AID 2282929). The note with it: HepG2 Attagene DR4 cis-reporter, mRNA transcription; actives raise or lower the signal. In outline:
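HepG2, transient MRTU transfection, cis-element (DR4) promoter; 24 h compound exposure; total RNA → oligo(dT) RT → PCR → 6-FAM primer extension → HpaI cut → CE. Gain/loss vs DMSO, bidirectional fit.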

Assay [4] is described as follows: ATG_AP_1_CIS: Attagene CIS-FACTORIAL HepG2 Assay for human Activator Protein 1 (AP-1) (AID 2282931). The note with it: HepG2 Attagene cis-factorial AP-1 reporter mRNA; actives raise or lower the signal. The procedure, abridged: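 Transient MRTU transfection of HepG2 → 24 h chemical treatment → RNA isolation, RT-PCR, 6-FAM labelling, HpaI digest → capillary electrophoresis. Fit: bidirectional, DMSO negative control.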

The nature of assay [5]: ATG_BRE_CIS: Attagene CIS-FACTORIAL HepG2 Assay for human Bone Morphogenetic Protein (BMP) Response Element (BRE) (AID 2282933). The note with it: HepG2 BMP response element reporter, Attagene transcription factor profiling; actives raise or lower the signal. The procedure, abridged: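 After a 24 h chemical treatment, transiently transfected HepG2 cells were lysed for RNA; reporter transcripts were quantified by fluorescent RT-PCR and capillary electrophoresis, normalised to DMSO.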

The target in assay [6] is Retinoic acid receptor alpha (Homo sapiens) (UniProt P10276). The assay is described as follows: ATG_DR5_RAR_CIS: Attagene CIS-FACTORIAL HepG2 Assay for human Retinoic Acid Receptor Alpha (RARE), DR5 submotif (AID 2282934). The note with it: HepG2 Attagene cis-factorial RARE DR5 reporter, mRNA; actives raise or lower the signal. In outline:
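After 24 h of chemical exposure, transiently transfected HepG2 cells were lysed for total RNA; the DR5-regulated reporter transcript was quantified via RT-PCR and capillary electrophoresis, with activity fitted bidirectionally against DMSO.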

Assay [7] concerns the target Transcription factor E2F1 (Homo sapiens) (UniProt Q01094). Nature of the assay: ATG_E2F_CIS: Attagene CIS-FACTORIAL HepG2 Assay for human E2F Transcription Factor 1 (AID 2282935). As to conditions: HepG2 Attagene cis-reporter, E2F reporter RNA transcripts; actives raise or lower the signal. The procedure, abridged: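 Endogenous E2F1 activity read through cis-promoter reporter units transfected into HepG2. After 24 h compound treatment, reporter mRNA measured by RT-PCR, HpaI digestion and capillary electrophoresis. Bidirectional fit versus DMSO.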

Assay [8] can be described thus: ATG_E_Box_CIS: Attagene CIS-FACTORIAL HepG2 Assay for human Enhancer Box (E-box) (AID 2282936). As to conditions: HepG2 E-box cis-reporter transcription, actives raise or lower the signal. In outline:
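HepG2 cells transiently transfected with multiplexed cis-element reporter units, dosed 24 h; reporter mRNA quantified by RT-PCR, 6-FAM labelling, HpaI digestion and capillary electrophoresis. E-box (USF1) signal fitted bidirectionally vs DMSO.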

The nature of assay [9]: ATG_M_61_CIS: Attagene CIS-FACTORIAL HepG2 Assay for M61 Transcription Factor (Internal Marker) (AID 2282937). As to conditions: HepG2 Attagene CIS-FACTORIAL M61 internal marker reporter; actives raise or lower the signal. The procedure, abridged:
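Human liver HepG2, transient MRTU transfection (cis promoter elements), 24 h compound. Total RNA → oligo(dT) RT → PCR → FAM label → HpaI → CE. Internal background marker; bidirectional fitting, DMSO = baseline.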

Assay [10] in a line: ATG_EGR_CIS: Attagene CIS-FACTORIAL HepG2 Assay for human Early Growth Response 1 (EGR1) (AID 2282938). The note with it: HepG2 Attagene CIS-FACTORIAL EGR reporter mRNA; actives raise or lower the signal. In outline:
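Transient transfection of human HepG2 with multiple cis-regulated reporter units, chemical exposure 24 h, total RNA isolated. Reverse transcription, PCR, fluorescent labelling and capillary electrophoresis quantify reporter transcripts; activity fitted bidirectionally against DMSO.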

Assay [11] in a line: ATG_M_19_CIS: Attagene CIS-FACTORIAL HepG2 Assay for M19 Transcription Factor (Internal Marker) (AID 2282939). The note with it: HepG2 Attagene CIS-FACTORIAL M19 internal marker reporter; actives raise or lower the signal. In outline:
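In this multiplexed cell assay, transiently transfected HepG2 reporter units report endogenous transcription-factor activity; after 24 hours of treatment, labelled reporter cDNA fragments are quantified by capillary electrophoresis and fitted bidirectionally against DMSO.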

Assay [12] can be described thus: ATG_ERE_CIS: Attagene CIS-FACTORIAL HepG2 Assay for Estrogen Response Element (ERE) (AID 2282940). As to conditions: HepG2 ERE cis-reporter, Attagene RNA transcript; actives raise or lower the signal. The procedure, abridged:
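Measuring endogenous transcription factor output, the assay doses transfected HepG2 cells for 24 hours and quantifies reporter transcripts by fluorescent RT-PCR and capillary electrophoresis, with DMSO as baseline.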

Assay [13] is described as follows: ATG_Ets_CIS: Attagene CIS-FACTORIAL HepG2 Assay for human Erythroblast Transformation Specific (ETS) (AID 2282941). The note with it: HepG2 ETS cis-reporter transcription, actives raise or lower the signal. The procedure, abridged:
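HepG2 cells transfected with multiple cis-regulated reporter units measuring endogenous ETS-driven transcription, 24 h after dosing. Reporter mRNA quantified by RT-PCR with capillary electrophoresis; bidirectional fit relative to DMSO.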

Assay [14] addresses Hepatocyte nuclear factor 3-beta (Homo sapiens) (UniProt Q9Y261). Nature of the assay: ATG_FoxA2_CIS: Attagene CIS-FACTORIAL HepG2 Assay for human Forkhead box A2 (FOXA2) (AID 2282942). As to conditions: HepG2 cis-reporter transcription factor activity, 24 h; actives raise or lower the signal. The procedure, abridged: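 Transient MRTU transfection of HepG2 liver cells; 24 h treatment; total RNA → oligo(dT) RT → PCR → FAM primer extension → HpaI cut → CE. Bidirectional fit vs DMSO.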

Assay [15] can be described thus: ATG_FoxO_CIS: Attagene CIS-FACTORIAL HepG2 Assay for human Forkhead box O (FoxO) (AID 2282943). The note with it: HepG2 Attagene cis-reporter, FoxO element, mRNA; actives raise or lower the signal. The procedure, abridged:
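Transfected HepG2 reporter cells exposed to test chemical for 24 h; reporter RNA measured by reverse transcription, PCR and fluorescent capillary electrophoresis; curves fitted for increases and decreases against DMSO.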

The nature of assay [16]: ATG_GATA_CIS: Attagene CIS-FACTORIAL HepG2 Assay for human GATA Binding Protein (AID 2282944). As to conditions: HepG2 GATA cis-element reporter, Attagene multiplex mRNA; actives raise or lower the signal. In outline: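 Measures endogenous transcription factor-driven reporter mRNA in HepG2 cells transiently carrying cis-regulated constructs. 24 h dosing; RNA via oligo(dT) reverse transcription, PCR, HpaI digestion, capillary electrophoresis; fitted relative to DMSO.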

The nature of assay [17]: ATG_GLI_CIS: Attagene CIS-FACTORIAL HepG2 Assay for human Zinc Finger Protein GLI1 (AID 2282945). The note with it: HepG2, Attagene cis-factorial reporter mRNA, GLI element; actives raise or lower the signal. The procedure, abridged:
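Transiently transfected HepG2 cells report endogenous transcription factor activity via cis-element-driven reporter units. After 24 h compound exposure, reporter mRNA was measured by RT-PCR with capillary electrophoresis; bidirectional fitting against DMSO baseline.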

In assay [18] the target is Bile acid receptor (Homo sapiens) (UniProt Q96RI1). The assay is described as follows: ATG_IR1_CIS: Attagene CIS-FACTORIAL HepG2 Assay for human Nuclear Receptor Subfamily 1 Group H Member 4 (NR1H4), IR1 submotif (AID 2282946). The note with it: IR1 reporter transcription, actives raise or lower the signal. In outline:
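HepG2 cells transiently transfected with multiple cis-promoter-driven reporter units to measure endogenous transcription factor activity; 24 h exposure. Reporter mRNA read by RT-PCR, FAM labelling, HpaI digestion and capillary electrophoresis. Bidirectional fit versus DMSO.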

Sequence of CCAAT/enhancer-binding protein beta (Homo sapiens) (P17676 whole entry, looked up): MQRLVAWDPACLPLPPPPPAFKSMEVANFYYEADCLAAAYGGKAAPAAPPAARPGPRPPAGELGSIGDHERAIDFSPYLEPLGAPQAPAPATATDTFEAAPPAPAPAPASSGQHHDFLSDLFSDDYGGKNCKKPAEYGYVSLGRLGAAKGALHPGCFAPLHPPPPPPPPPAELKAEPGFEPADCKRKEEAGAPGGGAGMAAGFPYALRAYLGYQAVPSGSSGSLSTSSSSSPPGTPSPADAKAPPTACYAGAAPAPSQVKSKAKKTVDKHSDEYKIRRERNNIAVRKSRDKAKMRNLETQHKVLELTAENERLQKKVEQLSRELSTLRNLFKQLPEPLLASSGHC
Sequence of Retinoic acid receptor alpha (Homo sapiens) (P10276 whole entry, looked up): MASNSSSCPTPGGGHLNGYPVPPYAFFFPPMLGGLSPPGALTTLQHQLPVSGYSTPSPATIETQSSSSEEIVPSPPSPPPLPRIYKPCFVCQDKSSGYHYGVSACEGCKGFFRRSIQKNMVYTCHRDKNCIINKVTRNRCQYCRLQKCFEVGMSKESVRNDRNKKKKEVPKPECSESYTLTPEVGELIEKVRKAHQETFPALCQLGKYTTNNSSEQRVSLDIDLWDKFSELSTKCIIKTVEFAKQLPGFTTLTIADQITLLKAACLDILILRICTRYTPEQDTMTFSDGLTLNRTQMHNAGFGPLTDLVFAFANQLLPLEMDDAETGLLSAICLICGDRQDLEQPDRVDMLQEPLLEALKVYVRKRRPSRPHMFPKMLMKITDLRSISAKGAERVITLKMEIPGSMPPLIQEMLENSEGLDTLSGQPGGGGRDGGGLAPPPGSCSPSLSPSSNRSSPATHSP
Sequence of Hepatocyte nuclear factor 3-beta (Homo sapiens) (Q9Y261 whole entry, looked up): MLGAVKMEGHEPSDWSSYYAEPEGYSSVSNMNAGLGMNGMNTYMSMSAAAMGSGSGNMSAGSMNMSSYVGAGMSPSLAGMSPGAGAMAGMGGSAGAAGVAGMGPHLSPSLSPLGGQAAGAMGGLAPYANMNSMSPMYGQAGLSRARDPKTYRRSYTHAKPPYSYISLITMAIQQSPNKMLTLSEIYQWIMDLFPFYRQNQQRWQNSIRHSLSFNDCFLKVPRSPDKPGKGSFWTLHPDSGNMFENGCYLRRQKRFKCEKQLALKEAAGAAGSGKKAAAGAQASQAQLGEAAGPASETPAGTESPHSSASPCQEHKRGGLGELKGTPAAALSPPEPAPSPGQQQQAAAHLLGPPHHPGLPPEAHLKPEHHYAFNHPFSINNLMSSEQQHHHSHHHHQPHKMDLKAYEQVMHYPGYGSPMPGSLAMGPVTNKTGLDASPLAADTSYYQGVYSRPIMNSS
Sequence of Transcription factor E2F1 (Homo sapiens) (Q01094 whole entry, looked up): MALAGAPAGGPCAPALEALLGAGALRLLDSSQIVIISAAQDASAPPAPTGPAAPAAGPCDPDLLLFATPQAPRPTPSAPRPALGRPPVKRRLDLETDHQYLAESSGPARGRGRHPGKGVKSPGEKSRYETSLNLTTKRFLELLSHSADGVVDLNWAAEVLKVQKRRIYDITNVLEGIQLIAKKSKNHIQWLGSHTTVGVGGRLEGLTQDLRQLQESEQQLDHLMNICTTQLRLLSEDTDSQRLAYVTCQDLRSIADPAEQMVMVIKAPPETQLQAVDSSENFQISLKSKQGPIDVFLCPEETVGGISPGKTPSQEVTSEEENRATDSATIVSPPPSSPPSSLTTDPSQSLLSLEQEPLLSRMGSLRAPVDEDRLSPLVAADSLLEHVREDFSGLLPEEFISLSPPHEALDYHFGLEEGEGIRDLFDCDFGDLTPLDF
Sequence of Bile acid receptor (Homo sapiens) (Q96RI1 whole entry, looked up): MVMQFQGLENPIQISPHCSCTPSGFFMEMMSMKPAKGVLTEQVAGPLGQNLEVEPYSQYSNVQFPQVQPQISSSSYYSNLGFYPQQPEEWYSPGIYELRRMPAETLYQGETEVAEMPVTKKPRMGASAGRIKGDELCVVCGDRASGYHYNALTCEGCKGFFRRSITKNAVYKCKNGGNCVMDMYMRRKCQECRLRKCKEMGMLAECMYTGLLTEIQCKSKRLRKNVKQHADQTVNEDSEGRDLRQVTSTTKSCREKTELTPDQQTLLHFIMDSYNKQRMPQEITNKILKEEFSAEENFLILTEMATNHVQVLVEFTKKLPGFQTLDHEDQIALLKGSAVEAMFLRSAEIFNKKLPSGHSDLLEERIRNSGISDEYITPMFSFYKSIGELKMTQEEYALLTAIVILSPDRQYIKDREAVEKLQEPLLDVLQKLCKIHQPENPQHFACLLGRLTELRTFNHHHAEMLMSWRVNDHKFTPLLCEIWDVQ

Take `CCC(O)=C1C(=O)CC(C(=O)O)CC1=O` (stereo unspecified): the outcome in assay [1], in [2], in assay [3], in assay [4], in assay [5] and in assay [6] was inactive. The molecule was classed as inactive in assay [7], in [8], in assay [9], in assay [10], in assay [11] and in [12]. Also, the outcome in assay [13], in [14], in assay [15], in assay [16], in assay [17] and in assay [18] was inactive.
On to `COc1c(Cl)ccc(Cl)c1C(=O)O`, for which the result in [1], in assay [2], in assay [3], in assay [4], in assay [5] and in assay [6] was inactive. The result in assay [7], in assay [8], in assay [9], in [10], in assay [11] and in [12] was inactive. In addition, the molecule was called inactive in assay [13], in assay [14], in [15], in [16] and in [17].
With `CCCCOC(=O)[C@@H](C)Oc1ccc(Oc2ccc(C(F)(F)F)cn2)cc1`, the outcome in assay [1], in assay [2], in assay [3], in assay [4], in [5] and in [6] was inactive. Besides, the call in assay [7], in assay [8], in [9], in [10], in assay [11] and in [13] was inactive. Besides, the outcome in [14], in [15], in assay [16], in assay [17] and in assay [18] was inactive. In addition, in assay [12], the AC50 is 59.1 µM (active).
Consider `COC(=O)c1ccccc1C(=O)O`, for which the outcome in assay [1], in [2], in assay [3], in [4], in assay [5] and in [6] was inactive. For the same molecule, the molecule was classed as inactive in assay [7], in [8], in [9], in [10], in assay [11] and in assay [12]. Also, the call in assay [13], in [14], in [15], in assay [16] and in assay [17] was inactive.
Turning to `CCCOC(=O)NCCCN(C)C`, the result in assay [1], in assay [2], in [3], in assay [4], in assay [5] and in assay [6] was inactive. Further, the call in [7], in assay [8], in assay [9], in assay [10], in assay [11] and in [13] was inactive. Moreover, the call in [14], in [15], in assay [16] and in [17] was inactive.
